Screening results: PubChem BioAssay, National Center for Advancing Translational Sciences (NCATS)
JMJD2A Tudor – blocks the human JMJD2A Tudor domain; AlphaScreen JMJD2A-Tudor / H3K4me3 peptide binding; Potency, µM (titrated, usually from 114 µM), for inactives: at the highest dose activity change, negative = inhibition, actives largely listed as inhibitors; 4.4% of 390,000 active; further: potency means the concentration at half of the fitted maximal effect; on the % scale 0 is the no-effect control and ±100 the full control effect; nearly all actives have a fitted effect of over 50% in size
HP1b binding inh – blocks HP1-beta chromodomain binding to methylated histone tails | 0.56% of 390,000 active | AlphaScreen HP1-beta / biotin-H3K9me3 peptide binding | Potency, µM (highest dose often 114 µM), for inactives: top-dose activity change, negative = inhibition, usual class: inhibitors; further: potency means the concentration at half of the fitted maximal effect; nearly all actives have a fitted effect of over 70% in size
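AlphaScreen: HP1-beta (50 nM) preformed 30 min with biotin-H3(1-18)K9me3 peptide (50 nM) in PBS pH 7.4, 0.01% Tween-20. Compound added for 30 min at RT, then streptavidin donor/nickel chelate acceptor beads (10 ug/mL) for 30 min.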
TDP1 block – blocks human tyrosyl-DNA phosphodiesterase 1. recombinant TDP1, AlphaScreen DNA substrate cleavage. 0.28% of 350,000 active. Potency, µM (doses to about 130 µM), for inactives: at the highest dose activity change, negative = inhibition, actives largely listed as inhibitors. Q9NUW8. AID 485290; further: potency means the concentration at half of the fitted maximal effect; on the % scale 0 is the no-effect control and ±100 the full control effect; nearly all actives have a fitted effect of over 40% in size
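Signal: AlphaScreen proximity between streptavidin donor and anti-FITC acceptor beads on intact substrate. Reaction: Tdp1 1 nM, substrate 15 nM final, 5 min RT after 15 min compound preincubation.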
Six1-Eya2 inh – Six1/Eya2 interaction inhibition; 0.56% of 360,000 active; activity change, % (no concentration beside the values); Q15475+O00167; AlphaScreen GST-Six1/His-Eya2 binding, biochemical; active compounds read low; in the data active means activity change below about -65%; inconclusive means mostly about -30% to -63%; further: on the % scale 0 is the no-effect control and ±100 the full control effect
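Homogeneous AlphaScreen proximity assay pairing GST-Six1 with His-tagged Eya2 (added as 5X mix: 250 nM and 500 nM) in 50 mM Tris pH 8.0, 300 mM NaCl, 1 mM TCEP. Glutathione donor and nickel acceptor beads; 1 h, 37 °C, dark.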
CtBP-E1A blk – inhibitors of CtBP/E1A interaction; activity change, % (test concentration not listed); 0.49% of 340,000 active; AlphaScreen GST-E1A/His-CtBP binding, 1536-well; active compounds read low; in the data active means activity change below about -65%; inconclusive means mostly about -30% to -63%; further: on the % scale 0 is the no-effect control and ±100 the full control effect
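Homogeneous bead-based format: GST-tagged E1A captured on glutathione donor beads, His-tagged CtBP on nickel acceptor beads; compounds precede bead addition by 2 h at 37 °C.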
BAZ2B inh – inhibitors of human BAZ2B bromodomain; Q9UIF8; AlphaScreen BAZ2B-H3K14Ac peptide displacement; Potency, µM (doses to about 114 µM), for inactives: at the top dose activity change, negative = inhibition, most hits filed as inhibitors; 4.4% of 360,000 active; further: potency means the concentration at half of the fitted maximal effect; on the % scale 0 is the no-effect control and ±100 the full control effect; nearly all actives have a fitted effect of over 60% in size
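Inhibition is scored as reduced AlphaScreen emission. The BAZ2B/b-H3(5-23)K14Ac complex (50 nM each) in PBS pH 7.4, 0.01% Tween-20 meets compound (up to 110 uM) for 30 min at RT before bead addition.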
Numbers without * were called inactive; ? = inconclusive; nt = no result given; [ ] = dose if it differs, or a comment. Hits are enriched below; roughly 5.3% of the tested compounds scored in any of these assays. Unless noted, the call rests on the fitted dose curve; in most records, active means well fitted inhibition curve with a large enough effect; inconclusive means small, poorly fitted or top-dose-only effect; inactive means no such curve, though single readings can be large or run the other way.

SMILES	JMJD2A Tudor	HP1b binding inh	TDP1 block	Six1-Eya2 inh	CtBP-E1A blk	BAZ2B inh
O=C1C2CCCN2C(c2ccc(F)cc2)N1c1nccs1 (stereo not drawn)	20µM*	19%	2%	1	6	?
CC(C)n1c(-c2ccccc2F)n[nH]c1=S	4µM*	16%	nt	2	-4	-6%
CCOc1ccc(C(Nc2cccnc2)c2cc(Cl)c3cccnc3c2O)cc1 (stereo not drawn)	40µM*	?	-2%	?	-68*	45µM*
CC(C)C[C@H](NC(=O)c1ccc(NCc2cnc[nH]2)cc1-c1cccc2ccccc12)C(=O)O	nt	nt	11%	nt	nt	nt
CC(C)(C)c1ccc(-c2nc(NC(=O)CSc3ncnc4sc5c(c34)CCCC5)ns2)cc1	-11%	41%	5%	nt	nt	1%
Cc1ccc(NC(=O)CCS(=O)(=O)c2cc(Br)cc3c2N(C(=O)C2CC2)CC3)cc1	-5%	24%	8%	nt	nt	-9%
COc1ccc(C2c3[nH]c4ccccc4c3CCN2C(=O)c2ccccc2C(C)=O)c(F)c1 (stereo not drawn)	?	2%	nt	-13	-1	-11%
CCCOc1ccc(OC(=O)c2cn(-c3ccc(OC)cc3)c(=O)c3ccccc23)cc1	-9%	17%[57 µM]	2%	nt	nt	-1%
COc1ccc(OC)c(NC(=O)Cn2cccc2)c1	-34%	?	4%	-6	-8	?
O=C(/C=C/c1ccc(O)c(O)c1)c1ccc(S(=O)(=O)N2CCCCCC2)cc1	?	40µM*	9%	-10	20	35µM*
CC(C)C[C@@H](CNCC(=O)[C@H](C)NC(=O)c1[nH]cnc1C(=O)N[C@@H](C)CN)NC(=O)c1nc[nH]c1C(=O)N[C@@H](Cc1ccccc1)C(=O)O	79µM*	14%	nt	-5	-5	nt
CCOc1ccc(Nc2nnc(-n3nc(C)cc3C)c3ccccc23)cc1	-3%	55%	2%	nt	nt	19%
Cc1cc(OCC(=O)Nc2ncn[nH]2)ccc1Cl	?	43%	-8%	-20	nt	45µM*
Cc1cc(C)cc(-n2c(C)cc(C(=S)N3CCOCC3)c2C)c1	56µM*	?	-3%	-15	-16	45µM*
COc1cccc(CNC(=O)c2cc(C)nc3c2c(C)nn3-c2ccc(C)cc2)c1	22%	65%	-12%	nt	nt	32%[57.1 µM]
COc1cccc(CN2C(=O)c3ccccc3NC2c2ccc(OC)c(COc3ccc(NC(C)=O)cc3)c2)c1 (stereo not drawn)	?	nt	1%	nt	nt	nt
COc1ccc(-c2cc(C(F)(F)F)nc(SCC(=O)NCCc3ccccc3)n2)cc1OC	21%	48%	3%	nt	nt	7%
Cc1ccc(NS(=O)(=O)c2ccc3[nH]c(=O)[nH]c3c2)cc1C	-14%	nt	1%	nt	nt	nt
O=C(Cc1ccc(F)cc1)Nc1nnc2n1CCS2	?	6%[57 µM]	7%	nt	nt	56µM*
O=C(Cn1ncc2ccsc2c1=O)N1CCN(c2ccc(Cl)cc2)CC1	-20%	18%	-1%	nt	nt	-25%
CC(=O)Nc1ccc2c(c1)C(=Nc1cccc(C)c1)c1ccccc1-2	32µM*	?	nt	-26	-22	nt
CN=c1scc(-c2ccc(OC)cc2)n1/N=C(\C)c1cccnc1	50µM*	45µM*	10%	?	?	32µM*
CC(C)[C@@H](OCc1ccccc1)[C@H](C)/C=N\O[C@@H](C)c1cn([C@H](CO)Cc2ccccc2)nn1	nt	nt	10%[21 µM]	nt	nt	nt
C/C(=N/O)c1ccccn1	?	20%	6%	?	?	10µM*
Cc1cc(/C=C(/C#N)C(=O)O)c(C)n1-c1cccc2ccccc12	-33%	-22%	nt	13	0	?
Cc1ccccc1CSCCNC(=O)CN(c1ccccc1)S(=O)(=O)N(C)C	45µM*	5%	2%	nt	nt	-7%
